Experimental data from the supplement of paper PMC10849652.
About 8,800 targets were measured; listed, in parts, are those with a hit and a random draw of the rest. About 0.5% of all pairs of compound and target were hits.

How the values were obtained:
Assay in all cases: log2 fold change, soluble protein after heating vs DMSO (PISA); higher = thermal stabilisation; K562 lysate, 10 uM; active = over 0.2 and 3.5 SD of the protein, either way, in both replicates (recomputed)
[1] = compound: C#Cc1cccc(Nc2ncnc3cc(OCCOC)c(OCCOC)cc23)c1 [erlotinib]
How it was run: (§1)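 Following dounce homogenisation of K562 pellets in PBS pH 7.4 with 1 mM MgCl2, crude extract at 1 mg/mL protein was incubated for 30 min with 10 μM compound. Aliquots were then heated for 3 min over 48°C-58°C and pooled, NP-40 was added to 0.5% at 4°C, and soluble protein was recovered as the supernatant at 21,000xg for 90 min. Channel-sum-equalised TMTpro 16plex LC-MS/MS quantified this protein. Each value, from duplicates, is a log-two fold change in thermal stability relative to solvent controls.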

[2] = compound: C/C(=N\NC(=O)C1=CC(=CC=C1)S(=O)(=O)N2CCOCC2)/C3=C(C=CC(=C3)Cl)O
How it was run: as §1

[3] = compound: C1=CC(=CC=C1C2=NC3=C(N2)C=C(C=C3)C(=O)N)OC4=CC=C(C=C4)Cl
How it was run: as §1

[4] = compound: C1=CC2=C(C=CC(=C2)/C=C\3/C(=O)NC(=NCC4=CC=CS4)S3)N=C1
How it was run: as §1

[5] = compound: C1=CC2=NC=CN=C2C=C1/C=C/3\C(=O)NC(=O)S3
How it was run: as §1

[6] = compound: C1=CC=C(C=C1)C2=NC(=C(N2)C3=CC=NC=C3)C4=CC(=C(C=C4)Cl)O
How it was run: as §1

[7] = compound: C1=CC=C2C(=C1)C3=NNC4=CC=CC(=C43)C2=O
How it was run: as §1

[8] = compound: C1CCN(C1)C(=O)NC2=CC=CC(=C2)NC3=NC=C(C(=N3)NCCC4=CN=CN4)Br
How it was run: as §1

[9] = compound: C1CN(CCC1(CC2=CC=C(C=C2)Cl)N)C3=NC=NC4=C3C=CN4
How it was run: as §1

[10] = compound: C1COCCN1CCN2C3=CC=CC=C3N=C2NC(=O)C4=CC(=CC=C4)[N+](=O)[O-] [IRAK-1-4 Inhibitor I]
How it was run: as §1

[11] = compound: C=CC(=O)N1CCC[C@@H](n2nc(-c3ccc(Oc4ccccc4)cc3)c3c(N)ncnc32)C1 [ibrutinib]
How it was run: as §1

[12] = compound: CC(=O)c1cnc2ccc(-c3cc(Cl)c(O)c(Cl)c3)nc2c1N[C@H]1CC[C@H](CN(C)C)CC1
How it was run: as §1

[13] = compound: CC(C)(C)Cn1c(N)nc2ccc(-c3[nH]c(C(C)(C)C)nc3-c3ccc(F)cc3)nc21 [ralimetinib]
How it was run: as §1

[14] = compound: CC(C)(O)CC(=O)NCCn1ccc2ncnc(Nc3ccc(Oc4cccc(C(F)(F)F)c4)c(Cl)c3)c21
How it was run: as §1

[15] = compound: CC(C)C1=C2N=C(C=C(N2N=C1)NCC3=CC=CC=C3)NCCCCCCN
How it was run: as §1

[16] = compound: CC1=C(C(CC(=O)N1)C2=CC=C(C=C2)C(F)(F)F)C(=O)NC3=C(C=C4C(=C3)C=NN4)F
How it was run: as §1

[17] = compound: CC1=C(C2=C(C=C1)C(=O)C3=CC=CC=C3N2CCCN)C
How it was run: as §1

[18] = compound: CC1=C(C=C(C=C1)NC(=O)C2=CC(=CC=C2)C(C)(C)C#N)NC3=CC4=C(C=C3)N=CN(C4=O)C
How it was run: as §1

[19] = compound: CC1=C(C=C(C=C1)NC(=O)C2=CC(=CC=C2)N(C)C)NC(=O)C3=CC=C(C=C3)O
How it was run: as §1

[20] = compound: CC1=CC=C(C=C1)SC2=C3C=C(SC3=CN=C2)C(=O)N
How it was run: as §1

Measured: log2 fold change

GAMT (UniProt Q14353)
inactive: [1] 0.018 | [2] -0.008 | [3] 0.033 | [4] -0.008 | [5] -0.01 | [6] -0.016 | [7] 0.036 | [8] 0.035 | [9] 0.066 | [10] -0.001 | [11] 0.029 | [12] -0.008 | [13] 0.019 | [14] 0.013 | [15] -0.041 | [16] 0.071 | [17] -0.009 | [18] -0.003 | [19] -0.003 | [20] 0.005

ESRRA (UniProt P11474)
UniProt P11474, sequence (P11474 whole entry, looked up): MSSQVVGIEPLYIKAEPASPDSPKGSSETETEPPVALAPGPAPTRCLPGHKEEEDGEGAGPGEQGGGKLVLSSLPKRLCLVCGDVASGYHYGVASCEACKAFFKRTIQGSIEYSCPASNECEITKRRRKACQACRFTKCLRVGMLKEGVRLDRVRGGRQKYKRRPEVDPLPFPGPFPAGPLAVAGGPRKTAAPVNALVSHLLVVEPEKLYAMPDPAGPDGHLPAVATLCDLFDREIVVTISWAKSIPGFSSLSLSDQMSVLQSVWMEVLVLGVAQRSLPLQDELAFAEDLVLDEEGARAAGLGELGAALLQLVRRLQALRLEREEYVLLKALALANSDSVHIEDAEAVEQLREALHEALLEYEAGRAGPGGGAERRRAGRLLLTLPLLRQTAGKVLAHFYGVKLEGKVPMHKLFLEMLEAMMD
active: [11] -0.408
inactive: [1] 0.065 | [2] 0.171 | [3] -0.037 | [4] 0.06 | [5] -0.131 | [6] -0.033 | [7] -0.112 | [8] -0.018 | [9] 0.2 | [10] 0.029 | [12] 0.045 | [13] 0.043 | [14] -0.023 | [15] 0 | [16] -0.007 | [17] -0.075 | [18] 0.067 | [19] -0.009 | [20] 0.089

DTWD1 (UniProt Q8N5C7)
inactive: [1] 0.01 | [2] 0.082 | [3] -0.039 | [4] -0.004 | [5] -0.048 | [6] -0.025 | [7] 0.039 | [8] 0.01 | [9] 0.047 | [10] -0.01 | [11] 0.013 | [12] 0.032 | [13] 0.005 | [14] 0.005 | [15] 0.034 | [16] 0.058 | [17] -0.019 | [18] 0 | [19] -0.02 | [20] -0.027

FBXO9 (UniProt Q9UK97)
inactive: [1] -0.06 | [2] 0.126 | [3] 0.091 | [4] 0.013 | [5] 0.086 | [6] 0.01 | [7] -0.032 | [8] 0.019 | [9] -0.108 | [10] -0.005 | [11] 0.006 | [12] -0.014 | [13] -0.046 | [14] 0.077 | [15] -0.09 | [16] 0.009 | [17] 0.019 | [18] 0.017 | [19] 0.047 | [20] 0.026

EEF1A1P5 (UniProt Q5VTE0)
UniProt Q5VTE0, sequence (Q5VTE0 whole entry, looked up): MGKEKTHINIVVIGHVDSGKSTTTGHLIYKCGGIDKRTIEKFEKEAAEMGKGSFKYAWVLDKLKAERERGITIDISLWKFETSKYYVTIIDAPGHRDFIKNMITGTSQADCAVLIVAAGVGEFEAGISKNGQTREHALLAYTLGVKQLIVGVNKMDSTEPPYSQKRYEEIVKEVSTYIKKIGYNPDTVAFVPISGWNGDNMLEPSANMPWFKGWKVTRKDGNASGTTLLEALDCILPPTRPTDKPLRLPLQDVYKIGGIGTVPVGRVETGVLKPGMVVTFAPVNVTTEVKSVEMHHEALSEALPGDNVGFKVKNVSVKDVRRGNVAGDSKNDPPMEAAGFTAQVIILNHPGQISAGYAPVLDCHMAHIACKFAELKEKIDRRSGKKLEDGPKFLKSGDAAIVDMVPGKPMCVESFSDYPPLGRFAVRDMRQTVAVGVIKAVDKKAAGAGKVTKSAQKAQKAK
inactive: [1] 0.014 | [2] -0.054 | [3] 0.023 | [4] 0 | [5] 0.001 | [6] -0.01 | [7] -0.065 | [8] -0.048 | [9] 0.022 | [10] 0.003 | [11] -0.01 | [12] -0.007 | [13] 0.001 | [14] -0.014 | [15] 0.032 | [16] 0.008 | [17] 0.019 | [18] -0.006 | [19] 0.012 | [20] -0.011

FPGT (UniProt O14772)
UniProt O14772, sequence (O14772 whole entry, looked up): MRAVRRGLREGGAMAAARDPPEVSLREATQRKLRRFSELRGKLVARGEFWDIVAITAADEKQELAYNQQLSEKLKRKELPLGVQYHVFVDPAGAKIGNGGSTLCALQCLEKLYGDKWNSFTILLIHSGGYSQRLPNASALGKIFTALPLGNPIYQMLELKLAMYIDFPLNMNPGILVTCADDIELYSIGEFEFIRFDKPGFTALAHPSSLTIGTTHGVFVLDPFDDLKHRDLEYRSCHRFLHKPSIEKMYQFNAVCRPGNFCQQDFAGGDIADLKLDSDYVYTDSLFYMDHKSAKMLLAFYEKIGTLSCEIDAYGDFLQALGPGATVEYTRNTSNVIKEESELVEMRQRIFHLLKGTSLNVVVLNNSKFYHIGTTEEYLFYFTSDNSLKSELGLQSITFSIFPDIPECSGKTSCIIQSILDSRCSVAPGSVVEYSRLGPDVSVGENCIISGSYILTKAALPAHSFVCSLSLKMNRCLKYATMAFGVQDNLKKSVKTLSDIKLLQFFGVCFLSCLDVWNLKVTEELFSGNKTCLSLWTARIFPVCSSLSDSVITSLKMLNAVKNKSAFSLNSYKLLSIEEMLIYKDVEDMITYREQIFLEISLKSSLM
inactive: [1] 0.031 | [2] -0.005 | [3] -0.003 | [4] 0.011 | [5] 0.023 | [6] -0.002 | [7] -0.108 | [8] 0.006 | [9] -0.013 | [10] 0.023 | [11] -0.016 | [12] -0.033 | [13] 0.005 | [14] 0.011 | [15] 0.014 | [16] 0.009 | [17] 0.029 | [18] 0.02 | [19] 0.003 | [20] -0.033

FBXO30 (UniProt Q8TB52)
UniProt Q8TB52, sequence (Q8TB52 whole entry, looked up): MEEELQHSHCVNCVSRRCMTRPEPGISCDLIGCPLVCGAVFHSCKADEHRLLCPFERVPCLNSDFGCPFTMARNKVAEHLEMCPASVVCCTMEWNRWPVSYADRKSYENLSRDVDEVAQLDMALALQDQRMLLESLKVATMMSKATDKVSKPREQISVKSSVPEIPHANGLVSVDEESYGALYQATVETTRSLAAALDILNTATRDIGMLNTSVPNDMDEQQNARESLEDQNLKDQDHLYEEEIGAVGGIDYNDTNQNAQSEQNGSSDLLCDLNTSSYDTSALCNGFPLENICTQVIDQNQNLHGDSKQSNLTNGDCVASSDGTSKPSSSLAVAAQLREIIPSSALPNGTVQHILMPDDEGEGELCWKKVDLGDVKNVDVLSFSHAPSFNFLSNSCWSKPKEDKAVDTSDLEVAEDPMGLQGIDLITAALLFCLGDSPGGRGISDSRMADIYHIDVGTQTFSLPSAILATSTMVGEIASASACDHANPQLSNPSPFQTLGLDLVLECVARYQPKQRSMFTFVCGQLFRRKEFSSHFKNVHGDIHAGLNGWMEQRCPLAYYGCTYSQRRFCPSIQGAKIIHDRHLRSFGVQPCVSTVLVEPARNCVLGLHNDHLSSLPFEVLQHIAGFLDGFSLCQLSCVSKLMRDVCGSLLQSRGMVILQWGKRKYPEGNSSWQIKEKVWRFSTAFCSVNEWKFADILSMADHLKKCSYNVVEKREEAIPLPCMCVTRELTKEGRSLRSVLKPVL
inactive: [1] 0.006 | [2] -0.064 | [3] -0.031 | [4] 0.014 | [5] -0.038 | [6] -0.008 | [7] 0.042 | [8] -0.014 | [9] -0.007 | [10] -0.018 | [11] 0.022 | [12] -0.007 | [13] 0.057 | [14] 0.046 | [15] -0.009 | [16] -0.003 | [17] 0.013 | [18] 0.016 | [19] 0.006 | [20] 0.016

GBF1 (UniProt Q92538)
inactive: [1] 0.044 | [2] 0.043 | [3] -0.036 | [4] -0.009 | [5] 0.002 | [6] -0.008 | [7] -0.012 | [8] -0.007 | [9] 0.023 | [10] 0.058 | [11] 0.007 | [12] -0.001 | [13] 0.051 | [14] -0.03 | [15] -0.011 | [16] -0.003 | [17] -0.011 | [18] -0.015 | [19] 0.017 | [20] 0.012

EXOC2 (UniProt Q96KP1)
UniProt Q96KP1, sequence (Q96KP1 whole entry, looked up): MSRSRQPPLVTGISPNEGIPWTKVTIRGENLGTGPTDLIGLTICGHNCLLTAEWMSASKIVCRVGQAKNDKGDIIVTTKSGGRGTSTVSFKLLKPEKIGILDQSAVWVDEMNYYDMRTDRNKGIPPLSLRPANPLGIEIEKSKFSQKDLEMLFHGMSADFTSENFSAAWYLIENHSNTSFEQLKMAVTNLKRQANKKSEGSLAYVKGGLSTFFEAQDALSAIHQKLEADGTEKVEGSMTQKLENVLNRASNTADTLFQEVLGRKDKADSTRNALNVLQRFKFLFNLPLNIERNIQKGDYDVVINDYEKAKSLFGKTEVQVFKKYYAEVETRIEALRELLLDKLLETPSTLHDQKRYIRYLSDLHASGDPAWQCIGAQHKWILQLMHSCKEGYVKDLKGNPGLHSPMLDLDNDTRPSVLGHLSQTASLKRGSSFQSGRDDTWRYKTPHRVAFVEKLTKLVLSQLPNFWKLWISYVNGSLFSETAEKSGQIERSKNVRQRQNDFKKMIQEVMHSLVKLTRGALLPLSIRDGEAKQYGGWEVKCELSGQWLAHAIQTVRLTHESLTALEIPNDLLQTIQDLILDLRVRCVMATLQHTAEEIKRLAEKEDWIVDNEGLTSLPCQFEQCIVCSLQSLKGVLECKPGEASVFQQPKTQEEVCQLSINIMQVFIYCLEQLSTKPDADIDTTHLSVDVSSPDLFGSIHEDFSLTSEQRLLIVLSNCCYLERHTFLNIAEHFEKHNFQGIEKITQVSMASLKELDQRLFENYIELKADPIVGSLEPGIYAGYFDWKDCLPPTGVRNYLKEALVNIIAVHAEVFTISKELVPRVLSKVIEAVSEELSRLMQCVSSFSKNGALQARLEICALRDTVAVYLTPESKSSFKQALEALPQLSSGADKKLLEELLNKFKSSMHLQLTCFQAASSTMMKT
inactive: [1] 0.011 | [2] -0.008 | [3] -0.028 | [4] 0.049 | [5] -0.008 | [6] -0.001 | [7] -0.042 | [8] -0.018 | [9] 0.016 | [10] 0.009 | [11] 0.014 | [12] 0.003 | [13] 0.049 | [14] -0.027 | [15] -0.022 | [16] 0.01 | [17] -0.019 | [18] 0.016 | [19] 0.032 | [20] 0.004

ENGASE (UniProt Q8NFI3)
UniProt Q8NFI3, sequence (Q8NFI3 whole entry, looked up): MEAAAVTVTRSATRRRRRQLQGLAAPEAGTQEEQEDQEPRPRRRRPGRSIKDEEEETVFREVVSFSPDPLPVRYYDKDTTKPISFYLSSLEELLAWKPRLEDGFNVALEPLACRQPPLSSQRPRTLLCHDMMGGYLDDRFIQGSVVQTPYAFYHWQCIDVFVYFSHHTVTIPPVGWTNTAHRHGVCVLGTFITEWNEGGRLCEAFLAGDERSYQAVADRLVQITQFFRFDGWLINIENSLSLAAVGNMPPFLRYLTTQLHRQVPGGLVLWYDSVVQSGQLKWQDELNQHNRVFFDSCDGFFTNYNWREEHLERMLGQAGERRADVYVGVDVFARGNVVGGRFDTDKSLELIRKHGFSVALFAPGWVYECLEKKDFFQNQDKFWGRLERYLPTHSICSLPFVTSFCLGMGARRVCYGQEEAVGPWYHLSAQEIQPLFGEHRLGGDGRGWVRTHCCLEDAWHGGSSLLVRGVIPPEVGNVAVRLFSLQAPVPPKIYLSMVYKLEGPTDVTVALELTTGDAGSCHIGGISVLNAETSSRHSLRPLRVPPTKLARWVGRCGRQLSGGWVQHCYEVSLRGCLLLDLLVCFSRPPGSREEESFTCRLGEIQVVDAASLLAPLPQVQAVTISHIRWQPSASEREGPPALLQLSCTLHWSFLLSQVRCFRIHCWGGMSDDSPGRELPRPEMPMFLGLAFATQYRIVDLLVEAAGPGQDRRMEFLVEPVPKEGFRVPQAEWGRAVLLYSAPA
inactive: [1] 0.036 | [2] 0 | [3] 0.043 | [4] -0.069 | [5] 0.008 | [6] 0.002 | [7] -0.04 | [8] 0.009 | [9] 0.043 | [10] 0.007 | [11] 0.019 | [12] 0.019 | [13] -0.02 | [14] 0.012 | [15] -0.02 | [16] -0.002 | [17] 0.012 | [18] -0.046 | [19] 0.067 | [20] 0

FTSJ3 (UniProt Q8IY81)
inactive: [1] 0.064 | [2] -0.157 | [3] 0.002 | [4] -0.014 | [5] -0.028 | [6] 0.025 | [7] 0.065 | [8] 0.012 | [9] 0.022 | [10] -0.018 | [11] 0.05 | [12] 0.005 | [13] 0.026 | [14] -0.033 | [15] 0.086 | [16] 0.016 | [17] -0.037 | [18] -0.01 | [19] 0.002 | [20] 0.04

FAM118B (UniProt Q9BPY3)
UniProt Q9BPY3, sequence (Q9BPY3 whole entry, looked up): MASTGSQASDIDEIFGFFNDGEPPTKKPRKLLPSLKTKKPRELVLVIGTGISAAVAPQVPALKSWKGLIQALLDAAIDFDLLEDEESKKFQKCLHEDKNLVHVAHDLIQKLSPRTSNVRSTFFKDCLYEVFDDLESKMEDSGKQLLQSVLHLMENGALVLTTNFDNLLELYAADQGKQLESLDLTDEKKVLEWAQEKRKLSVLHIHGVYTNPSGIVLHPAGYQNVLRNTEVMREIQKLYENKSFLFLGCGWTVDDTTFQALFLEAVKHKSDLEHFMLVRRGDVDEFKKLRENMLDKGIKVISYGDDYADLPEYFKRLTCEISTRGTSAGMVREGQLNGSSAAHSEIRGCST
inactive: [1] -0.004 | [2] 0.051 | [3] 0.004 | [4] 0.061 | [5] 0.03 | [6] -0.01 | [7] -0.012 | [8] 0.013 | [9] -0.004 | [10] -0.03 | [11] 0.066 | [12] -0.016 | [13] 0.015 | [14] -0.019 | [15] 0.023 | [16] -0.01 | [17] 0.012 | [18] -0.012 | [19] 0.03 | [20] 0.008

ERLIN1 (UniProt O75477)
inactive: [1] -0.031 | [2] 0.123 | [3] -0.17 | [4] 0.072 | [5] -0.038 | [6] 0.015 | [7] -0.02 | [8] -0.015 | [9] -0.046 | [10] -0.071 | [11] 0.005 | [12] 0.034 | [13] -0.011 | [14] 0.038 | [15] -0.007 | [16] 0.044 | [17] 0.005 | [18] -0.052 | [19] -0.008 | [20] 0.012

ELF2 (UniProt Q15723)
inactive: [1] 0.023 | [2] -0.136 | [3] 0.059 | [4] -0.068 | [5] 0.07 | [6] -0.036 | [7] -0.056 | [8] 0.009 | [9] -0.022 | [10] -0.01 | [11] 0.07 | [12] 0.116 | [13] 0.013 | [14] -0.038 | [15] 0.006 | [16] -0.017 | [17] -0.066 | [18] 0.035 | [19] 0.022 | [20] -0.028

EIF2AK2 (UniProt P19525)
UniProt P19525, sequence (P19525 whole entry, looked up): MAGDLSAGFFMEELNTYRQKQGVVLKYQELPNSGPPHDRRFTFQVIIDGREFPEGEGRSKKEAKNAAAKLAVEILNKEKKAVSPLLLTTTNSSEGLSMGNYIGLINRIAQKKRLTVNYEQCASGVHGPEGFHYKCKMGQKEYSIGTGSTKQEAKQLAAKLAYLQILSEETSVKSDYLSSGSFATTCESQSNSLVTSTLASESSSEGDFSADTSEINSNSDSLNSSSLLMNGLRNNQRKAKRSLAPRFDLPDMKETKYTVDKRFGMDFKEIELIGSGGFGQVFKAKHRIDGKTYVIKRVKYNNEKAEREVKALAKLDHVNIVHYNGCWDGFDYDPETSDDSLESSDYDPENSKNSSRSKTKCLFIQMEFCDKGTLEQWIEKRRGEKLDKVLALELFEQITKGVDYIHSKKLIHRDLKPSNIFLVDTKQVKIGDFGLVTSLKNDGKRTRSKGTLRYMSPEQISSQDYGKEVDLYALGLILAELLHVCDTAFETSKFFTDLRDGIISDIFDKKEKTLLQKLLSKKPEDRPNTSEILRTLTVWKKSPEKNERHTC
inactive: [1] 0.02 | [2] 0.011 | [3] -0.055 | [4] -0.072 | [5] 0.003 | [6] 0.005 | [7] -0.039 | [8] -0.013 | [9] 0.016 | [10] -0.011 | [11] 0.014 | [12] 0.015 | [13] -0.025 | [14] 0.035 | [15] -0.009 | [16] 0.015 | [17] -0.008 | [18] -0.015 | [19] -0.019 | [20] -0.03

ENY2 (UniProt Q9NPA8)
UniProt Q9NPA8, sequence (Q9NPA8 whole entry, looked up): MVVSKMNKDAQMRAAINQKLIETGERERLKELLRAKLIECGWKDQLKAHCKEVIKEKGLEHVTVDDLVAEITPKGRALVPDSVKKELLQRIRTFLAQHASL
inactive: [1] 0.033 | [2] 0.03 | [3] -0.015 | [4] 0.002 | [5] -0.026 | [6] 0.043 | [7] 0.081 | [8] 0.104 | [9] -0.087 | [10] -0.019 | [11] 0.161 | [12] 0.038 | [13] -0.021 | [14] 0.057 | [15] 0 | [16] -0.069 | [17] 0.066 | [18] 0.075 | [19] -0.052 | [20] 0.035
